Results from PubChem BioAssay AID1159580 (chemical genetic matrix, 2015).
Where “and” joins values, the source holds several entries; their conditions need not be identical. Equal entries are not always repeated. Hit rate of the full screen: of about 5,500 compounds, about 2,000 (36%) were called active. Inconclusive results (about 18%) are left out. Rule as the data show it: active = normalized growth mostly below about 0.91 (no sharp cut-off); inconclusive = no clear call, values can overlap the other calls; inactive = mostly above about 0.92. The list shows a part of the results.

Assay: chemical genetic growth profiling, strain panel (AID 1159580);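 also: tested at 20 µM; growth read once vehicle control cultures reached saturation at 30 °C; 1 = growth at the plate median or of vehicle wells; lower values mean less growth of the strain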
Conditions: S. cerevisiae deletion strains, growth OD

Measured: normalized growth

CC1=CC(=O)c2ccccc2C1=O
active: locus YAL013W, strain DEP1, hits give low values 0.0548 | locus YAL026C, strain drs2, hits give low values 0.903 | locus YBR009C, strain hhf1, hits give low values 0.757 | locus YBR021W, strain FUR4, hits give low values 0.0857 | locus YBR229C, strain ROT2, hits give low values 0.076 | locus YCL011C, strain gbp2, hits give low values 0.864 | locus YCL029C, strain bik1, hits give low values 0.0624 | locus YDL035C, strain GPR1, hits give low values 0.0512 | locus YDL074C, strain BRE1, hits give low values 0.108 | locus YDL101C, strain DUN1, hits give low values 0.0567 | locus YDL134C, strain PPH21, hits give low values 0.046 | locus YDL185W, strain tfp1, hits give low values 0.0717 | locus YDL192W, strain arf1, hits give low values 0.0585 | locus YDR101C, strain arx1, hits give low values 0.0639 | locus YDR150W, strain NUM1, hits give low values 0.0617 | locus YDR162C, strain NBP2, hits give low values 0.054 | locus YDR195W, strain ref2 1.3 [resistant] | locus YDR318W, strain mcm21, hits give low values 0.0603 | locus YDR388W, hits give low values 0.0538 | locus YDR392W, strain spt3, hits give low values 0.539 | locus YDR502C, strain sam2, hits give low values 0.059 | locus YEL061C, strain CIN8, hits give low values 0.0492 | locus YER110C, hits give low values 0.0711 | locus YER155C, strain BEM2, hits give low values 0.076 | locus YER167W, strain BCK2, hits give low values 0.0494 | locus YGL078C, strain dbp3, hits give low values 0.294 | locus YGL086W, strain mad1, hits give low values 0.0543 | locus YGL240W, strain doc1, hits give low values 0.871 | locus YGL248W, strain PDE1, hits give low values 0.0439 | locus YGL253W, strain hxk2, hits give low values 0.887 | locus YGR078C, strain PAC10, hits give low values 0.0487 | locus YGR135W, strain pre9, hits give low values 0.0619 | locus YGR229C, strain SMI1, hits give low values 0.0566 | locus YGR252W, strain gcn5, hits give low values 0.168 | locus YHR013C, strain ard1, hits give low values 1.17 [resistant] | locus YHR030C, strain SLT2, hits give low values 0.0463 and 0.306 | locus YHR079C, strain IRE1 (second series), hits give low values 0.0572 | locus YHR079C, strain IRE1, hits give low values 0.291 | locus YHR094C, strain hxt1, hits give low values 0.0585 | locus YHR129C, strain ARP1, hits give low values 0.058 | locus YHR142W, strain chs7, hits give low values 0.838 | locus YHR200W, strain rpn10, hits give low values 0.0601 | locus YIL066C, strain RNR3, hits give low values 0.0506 | locus YIL073C, strain SPO22, hits give low values 0.117 | locus YIL125W, strain kgd1, hits give low values 0.419 | locus YIR030C, strain dcg1, hits give low values 0.0593 | locus YJL095W, strain BCK1, hits give low values 0.0528 and 0.292 | locus YJL134W, strain LCB3, hits give low values 0.0458 | locus YJL166W, strain qcr8, hits give low values 0.639 | locus YJL168C, strain set2, hits give low values 0.0804 | locus YJL187C, strain SWE1 (second series), hits give low values 0.0592 | locus YJR043C, strain POL32, hits give low values 0.0645 | locus YJR066W, strain TOR1, hits give low values 0.368
inactive: locus YAL021C, strain ccr4, hits give low values 1.02 | locus YAL030W, strain snc1, hits give low values 1.02 | locus YBL061C, strain skt5, hits give low values 1.03 | locus YBR023C, strain chs3, hits give low values 0.999 | locus YBR171W, strain sec66, hits give low values 1.03 | locus YBR231C, strain swc5, hits give low values 0.955 | locus YBR279W, strain paf1, hits give low values 0.971 | locus YCL016C, strain dcc1, hits give low values 0.933 | locus YCL061C, strain MRC1, hits give low values 0.932 | locus YCL069W, strain vba3, hits give low values 0.967 | locus YCR088W, strain abp1, hits give low values 1.03 | locus YDL005C, strain med2, hits give low values 1.03 | locus YDL040C, strain nat1, hits give low values 1.03 | locus YDR001C, strain nth1, hits give low values 1.04 | locus YDR069C, strain doa4, hits give low values 1.03 | locus YDR137W, strain rgp1, hits give low values 0.916 | locus YDR159W, strain sac3, hits give low values 0.983 | locus YDR297W, strain sur2, hits give low values 0.988 | locus YDR334W, strain swr1, hits give low values 1.01 | locus YDR335W, strain msn5, hits give low values 1.01 | locus YEL003W, strain gim4, hits give low values 0.938 | locus YEL037C, strain rad23, hits give low values 0.994 | locus YEL061C, strain CIN8 (second series), hits give low values 1.02 | locus YER015W, strain faa2, hits give low values 0.971 | locus YER016W, strain bim1, hits give low values 1.02 | locus YER111C, strain swi4, hits give low values 1.02 | locus YER155C, strain BEM2 (second series), hits give low values 0.993 | locus YFR010W, strain ubp6, hits give low values 0.989 | locus YGL167C, strain pmr1, hits give low values 1.04 | locus YGL173C, strain kem1, hits give low values 0.987 | locus YGL227W, strain vid30, hits give low values 0.974 | locus YHR027C, strain rpn1, hits give low values 0.997 | locus YJL092W, strain hpr5, hits give low values 1.02 | locus YJL095W, strain BCK1 (second series), hits give low values 1.02 | locus YJL115W, strain asf1, hits give low values 1.03 | locus YJL129C, strain trk1, hits give low values 1.02 | locus YJL154C, strain vps35, hits give low values 1.03 | locus YJL164C, strain tpk1, hits give low values 0.934
